Measured values as given in the supplement of paper PMC6555819.

Tests used:
Assay in all cases: PBM binding z-score (relative to random genomic background probes); higher = stronger binding; sequences stand for … in GC…GCGATTGACAGCGTAGAATGAAGG
[1] = system: FXR:RXRa (NR concentration 270 nM, RXRa partner concentration 90 nM)
In short: (§1)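 Antibodies against each partner of ligand-free nuclear receptor dimers (one per run) detected binding on custom Agilent 4×180K protein-binding microarrays after 1 h incubation. The double-stranded probes had 34-nt variable regions carrying direct-repeat seeds, single-nucleotide variants, half-site ablations and random human genomic background sequences. Binding z-scores, from regression-normalized fluorescence, use the random background probes as reference.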

[2] = system: LXRa:RXRa (NR concentration 270 nM, RXRa partner concentration 90 nM)
In short: as §1

[3] = system: LXRa homodimer (NR concentration 270 nM)
In short: as §1

[4] = system: LXRb:RXRa (NR concentration 270 nM, RXRa partner concentration 90 nM)
In short: as §1

[5] = system: LXRb homodimer (NR concentration 270 nM)
In short: as §1

[6] = system: PPARa:RXRa (NR concentration 270 nM, RXRa partner concentration 90 nM)
In short: as §1

[7] = system: PPARg:RXRa (NR concentration 180 nM, RXRa partner concentration 90 nM)
In short: as §1

[8] = system: PPARg:RXRa 270nM:90nM, anti-RXR (NR concentration 270 nM, RXRa partner concentration 90 nM)
In short: as §1

[9] = system: PPARg:RXRa 30nM:10nM, anti-RXR (NR concentration 30 nM, RXRa partner concentration 10 nM)
In short: as §1

[10] = system: PPARg:RXRa 90nM:30nM, anti-RXR (NR concentration 90 nM, RXRa partner concentration 30 nM)
In short: as §1

[11] = system: PPARg:RXRa DBDmut IVT, anti-RXR (DBD mutation: RXRa K156A/R161A, NR concentration 270 nM, RXRa partner concentration 90 nM)
In short: as §1

[12] = system: PPARg:RXRa IVT, anti-PPARg (NR concentration 270 nM, RXRa partner concentration 90 nM)
In short: as §1

[13] = system: PPARg DBDmut:RXRa IVT, anti-PPARg (DBD mutation: PPARg1 K132A/R137A, NR concentration 270 nM, RXRa partner concentration 90 nM)
In short: as §1

[14] = system: PPARg DBDmut IVT, anti-PPARg (DBD mutation: PPARg1 K132A/R137A, NR concentration 270 nM)
In short: as §1

[15] = system: PPARg homodimer (NR concentration 180 nM)
In short: as §1

[16] = system: PXR:RXRa (NR concentration 270 nM, RXRa partner concentration 90 nM)
In short: as §1

[17] = system: PXR homodimer (NR concentration 270 nM)
In short: as §1

[18] = system: RARa:RXR (NR concentration 270 nM, RXRa partner concentration 90 nM)
In short: as §1

[19] = system: RARa homodimer (NR concentration 270 nM)
In short: as §1

[20] = system: RARb:RXRa (NR concentration 270 nM, RXRa partner concentration 90 nM)
In short: as §1

| Sequence | PBM binding z-score [1] | PBM binding z-score [2] | PBM binding z-score [3] | PBM binding z-score [4] | PBM binding z-score [5] | PBM binding z-score [6] | PBM binding z-score [7] | PBM binding z-score [8] | PBM binding z-score [9] | PBM binding z-score [10] | PBM binding z-score [11] | PBM binding z-score [12] | PBM binding z-score [13] | PBM binding z-score [14] | PBM binding z-score [15] | PBM binding z-score [16] | PBM binding z-score [17] | PBM binding z-score [18] | PBM binding z-score [19] | PBM binding z-score [20] |
| --- | --- | --- | --- | --- | --- | --- | --- | --- | --- | --- | --- | --- | --- | --- | --- | --- | --- | --- | --- | --- |
| AGAACGAGGGCATGCTGAGTTGATAGCAGAGTAG | 0.426 | 0.131 | -0.52 | -0.164 | -1.15 | 1.12 | 0.939 | 0.666 | 0.00172 | 0.416 | 2.87 | 1.99 | 0.0501 | -0.0747 | -0.0685 | 1.14 | 0.117 | 0.374 | -0.883 | 1.89 |
| ACAGACAGGTGAATGAAGGTAACTCAGCTGGACG | 0.255 | -0.0154 | -0.43 | -0.273 | -0.569 | 0.447 | 0.97 | 0.258 | 0.0803 | 0.0876 | 0.834 | 1.06 | 0.562 | -0.518 | -0.217 | -0.156 | -0.221 | 0.42 | -0.316 | 0.743 |
| ACAGACAGGTGAGTGAAGGTGACTCAGCTGGACG | 0.162 | -0.00172 | -0.654 | -0.308 | -0.35 | 0.592 | 0.8 | 0.28 | -0.492 | -0.01 | 0.718 | 1.24 | 0.42 | -0.00311 | -0.248 | -0.0313 | -0.405 | 0.49 | 0.0445 | 0.935 |
| TAGCCTAGATCATGCGGGCCAGTATAGTGTCGGC | -2.92 | -1.33 | -1.04 | -1.36 | -0.772 | -0.834 | 0.0405 | -0.522 | -0.938 | -0.742 | 0.553 | 0.672 | -0.852 | -1.76 | -1.53 | -1.41 | -1.04 | -1.57 | -0.691 | -1.2 |
| CCTTACGGGTCACTCCAGTTTATAGCATCGGAGT | 5.02 | 6.61 | 0.838 | 3.77 | -0.0101 | 4.4 | 3.25 | 3.3 | 1.11 | 2.27 | 2.98 | 3.39 | 0.913 | 0.686 | 2.32 | 6.04 | 1.06 | 3.6 | 0.603 | 3.74 |
| AGCCAAAGTTCAGGACGAGGTAACGTAAAGCACG | 4.33 | 3.71 | 1.39 | 1.94 | 0.134 | 3.22 | 3.24 | 3.54 | 0.828 | 2.74 | -0.0528 | 1.03 | -0.637 | -0.0617 | 1.29 | 2.65 | 0.942 | 2.64 | 0.246 | 4.33 |
| AGAATGTGGTTATACGTAGATCAGGGAAGAAAGT | 0.107 | 0.271 | 0.177 | 0.318 | -0.0614 | 0.259 | 0.647 | 0.356 | 0.568 | 0.428 | -0.104 | 0.38 | 1.04 | 0.755 | 0.355 | 0.214 | 0.82 | 0.282 | 0.734 | 0.0601 |
| ATCTCTAGGTAAAATTTCAGTGAATCCCGAGGAT | 0.303 | 0.0302 | -0.0647 | 0.162 | 1.26 | 0.181 | 0.177 | 0.563 | 0.504 | 0.487 | 1.67 | 1.35 | 0.773 | 1.87 | 0.138 | -0.0385 | -0.0342 | 0.0546 | 0.744 | 0.377 |
